# In PubChem BioAssay (NCATS):
# Records with an inconclusive call do not appear. Unmarked numbers belong to inactive results. Calls of active or inactive are those of the source. Calls come from the whole dose curve; as a rule, active = well fitted curve in the direction sought with a large enough effect; inconclusive = small, poorly fitted or top-dose-only effect, or another doubt; inactive = no such curve, though single readings can be large; an effect the other way counts as inactive or inconclusive.
# Experiments:
# [1] = Quantitative High-Throughput drug screen in 47 multiple myeloma cell lines against the NCATS MIPE library collection: KMS12BM_JCRB cell viability assay (AID 1918971); note: nearly all actives have a fitted effect of over 35% in size
# In short: (§1)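 CellTiter-Glo luminescence (ATP) after 48 h compound exposure, 37C/5% CO2; 500 cells/well; MIPE 4.0 approved/investigational drugs pinned in; DMSO = 100%, media only = 0% viability.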
# [2] = Quantitative High-Throughput drug screen in 47 multiple myeloma cell lines against the NCATS MIPE library collection: KMS12PE_JCRB cell viability assay (AID 1918972); note: nearly all actives have a fitted effect of over 30% in size; for viability: series mostly up to about 46 µM
# In short: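 Approved and investigational drugs from MIPE 4.0 were added by pin tool to 500 cells per well. After 48 hours at 37C, ATP-based CellTiter-Glo luminescence indicated remaining viability.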
# [3] = Quantitative High-Throughput drug screen in 47 multiple myeloma cell lines against the NCATS MIPE library collection: KMS20_JCRB cell viability assay (AID 1918973); note: nearly all actives have a fitted effect of over 45% in size
# In short: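 Myeloma cells (500 per well) were exposed to MIPE 4.0 compounds by pin transfer and incubated 48 hours at 37C, 5% CO2. Viability was read as ATP by CellTiter-Glo luminescence, normalised to DMSO (100%) and media-only (0%) wells.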
# [4] = Quantitative High-Throughput drug screen in 47 multiple myeloma cell lines against the NCATS MIPE library collection: KMS26_JCRB cell viability assay (AID 1918975); note: nearly all actives have a fitted effect of over 45% in size
# In short: as §1
# [5] = Quantitative High-Throughput drug screen in 47 multiple myeloma cell lines against the NCATS MIPE library collection: NCIH929_DSMZ cell viability assay (AID 1918978); note: nearly all actives have a fitted effect of over 35% in size
# In short: (§2)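 MIPE 4.0 approved/investigational drugs; 500 cells/well; 48 h 37 °C humidified 5% CO2; CTG luminescence readout; DMSO = 100%, media = 0% viability.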
# [6] = Quantitative High-Throughput drug screen in 47 multiple myeloma cell lines against the NCATS MIPE library collection: OCIMY1_PLB cell viability assay (AID 1918979); note: nearly all actives have a fitted effect of over 35% in size; for viability: series mostly up to about 46 µM
# In short: as §2
# [7] = Quantitative High-Throughput drug screen in 47 multiple myeloma cell lines against the NCATS MIPE library collection: MM1S_ATCC cell viability assay (AID 1918980); note: nearly all actives have a fitted effect of over 45% in size
# In short: as §2
# [8] = Quantitative High-Throughput drug screen in 47 multiple myeloma cell lines against the NCATS MIPE library collection: MM1R_ATCC cell viability assay (AID 1918981); note: nearly all actives have a fitted effect of over 35% in size
# In short: as §2
# [9] = Quantitative High-Throughput drug screen in 47 multiple myeloma cell lines against the NCATS MIPE library collection: KMS28PE_JCRB cell viability assay (AID 1918983); note: nearly all actives have a fitted effect of over 35% in size
# In short: as §2
# [10] = Quantitative High-Throughput drug screen in 47 multiple myeloma cell lines against the NCATS MIPE library collection: L363_DSMZ cell viability assay (AID 1918984); note: nearly all actives have a fitted effect of over 40% in size
# In short: as §2
# [11] = Quantitative High-Throughput drug screen in 47 multiple myeloma cell lines against the NCATS MIPE library collection: OPM1_PLB cell viability assay (AID 1918989); note: nearly all actives have a fitted effect of over 40% in size
# In short: as §2
# [12] = Quantitative High-Throughput drug screen in 47 multiple myeloma cell lines against the NCATS MIPE library collection: XG6_PLB cell viability assay (AID 1919865); note: nearly all actives have a fitted effect of over 40% in size
# In short: as §2
# [13] = Quantitative High-Throughput drug screen in 47 multiple myeloma cell lines against the NCATS MIPE library collection: MMM1_PLB cell viability assay (AID 1918976); note: nearly all actives have a fitted effect of over 35% in size
# In short: as §2
# [14] = Quantitative High-Throughput drug screen in 47 multiple myeloma cell lines against the NCATS MIPE library collection: MOLP8_DSMZ cell viability assay (AID 1918977); note: nearly all actives have a fitted effect of over 45% in size
# In short: as §2
# [15] = Quantitative High-Throughput drug screen in 47 multiple myeloma cell lines against the NCATS MIPE library collection: KMS34_JCRB cell viability assay (AID 1918985); note: nearly all actives have a fitted effect of over 40% in size
# In short: as §2
# [16] = Quantitative High-Throughput drug screen in 47 multiple myeloma cell lines against the NCATS MIPE library collection: OCIMY7_PLB cell viability assay (AID 1918987); note: nearly all actives have a fitted effect of over 65% in size
# In short: as §2
# [17] = Quantitative High-Throughput drug screen in 47 multiple myeloma cell lines against the NCATS MIPE library collection: OCIMY5_PLB cell viability assay (AID 1918988); note: nearly all actives have a fitted effect of over 65% in size
# In short: as §2
# [18] = Quantitative High-Throughput drug screen in 47 multiple myeloma cell lines against the NCATS MIPE library collection: LP1_DSMZ cell viability assay (AID 1918982); note: nearly all actives have a fitted effect of over 35% in size
# In short: as §2
# [19] = Quantitative High-Throughput drug screen in 47 multiple myeloma cell lines against the NCATS MIPE library collection: U266_ATCC cell viability assay (AID 1919864); note: nearly all actives have a fitted effect of over 35% in size
# In short: as §2
# [20] = Quantitative High-Throughput drug screen in 47 multiple myeloma cell lines against the NCATS MIPE library collection: SKMM1_PLB cell viability assay (AID 1919863); conditions: SKMM1 myeloma viability, CellTiter-Glo ATP, 48 h; viability: hits give low values; note: nearly all actives have a fitted effect of over 35% in size; for viability: series mostly up to about 46 µM
# In short: as §2
# Potency is the fitted concentration of half-maximal effect.
structure (smiles),measurement,setting,value
O=c1oc2cc(O)ccc2s1,Potency,[1],inactive
same,Potency,[2],inactive
same,Potency,[3],inactive
same,Potency,[4],inactive
same,Potency,[5],inactive
same,Potency,[6],inactive
same,Potency,[7],0.935 µM (active)
same,Potency,[8],inactive
same,Potency,[9],inactive
same,Potency,[10],inactive
same,Potency,[11],inactive
COC1=C(OC)C(=O)C(CCCCCCCCCCO)=C(C)C1=O,Potency,[1],16.6 µM (active)
same,Potency,[2],18.7 µM (active)
same,Potency,[4],23.5 µM (active)
same,Potency,[5],23.5 µM (active)
same,Potency,[6],inactive
same,Potency,[9],14.8 µM (active)
same,Potency,[10],14.8 µM (active)
same,Potency,[12],20.9 µM (active)
CN(C)c1ccc(O)c2c1C[C@H]1C[C@H]3[C@H](N(C)C)C(=O)C(C(N)=O)=C(O)[C@@]3(O)C(=O)C1=C2O,Potency,[1],18.7 µM (active)
same,Potency,[2],inactive
same,Potency,[4],13.2 µM (active)
same,Potency,[13],18.7 µM (active)
same,Potency,[14],20.9 µM (active)
same,Potency,[5],16.6 µM (active)
same,Potency,[6],18.7 µM (active)
same,Potency,[7],3.72 µM (active)
same,Potency,[8],16.6 µM (active)
same,Potency,[9],20.9 µM (active)
same,Potency,[15],16.6 µM (active)
same,Potency,[16],10.5 µM (active)
same,Potency,[17],9.35 µM (active)
C[Se]CCC(N)C(=O)O (configuration not stated),Potency,[1],inactive
same,Potency,[2],inactive
same,Potency,[13],0.855 µM (active)
same,Potency,[14],inactive
same,Potency,[5],inactive
same,Potency,[6],inactive
same,Potency,[7],inactive
same,Potency,[18],inactive
same,Potency,[9],inactive
same,Potency,[10],inactive
same,Potency,[11],inactive
COC(=O)C1=C(C)NC(C)=C(C(=O)OC(C)C)C1c1cccc2nonc12 (configuration not stated),Potency,[1],18.7 µM (active)
same,Potency,[2],inactive
same,Potency,[3],20.9 µM (active)
same,Potency,[4],inactive
same,Potency,[13],5.9 µM (active)
same,Potency,[5],2.64 µM (active)
same,Potency,[6],inactive
same,Potency,[7],2.35 µM (active)
same,Potency,[8],inactive
same,Potency,[18],inactive
same,Potency,[9],18.7 µM (active)
same,Potency,[16],6.62 µM (active)
same,Potency,[11],26.4 µM (active)
Nc1nc(N)c(N=O)c(OCC2CCCCC2)n1,Potency,[1],13.2 µM (active)
same,Potency,[2],4.69 µM (active)
same,Potency,[3],4.69 µM (active)
same,Potency,[4],13.2 µM (active)
same,Potency,[14],5.26 µM (active)
same,Potency,[5],5.26 µM (active)
same,Potency,[7],13.2 µM (active)
same,Potency,[8],14.8 µM (active)
same,Potency,[9],14.8 µM (active)
same,Potency,[10],2.64 µM (active)
same,Potency,[15],11.8 µM (active)
same,Potency,[11],7.43 µM (active)
same,Potency,[19],16.6 µM (active)
same,Potency,[12],2.96 µM (active)
Cc1cc(Cl)ccc1OCCCC(=O)NO,Potency,[1],16.6 µM (active)
same,Potency,[2],14.8 µM (active)
same,Potency,[3],4.18 µM (active)
same,Potency,[4],8.33 µM (active)
same,Potency,[14],inactive
same,Potency,[5],2.64 µM (active)
same,Potency,[7],1.18 µM (active)
same,Potency,[8],23.5 µM (active)
same,Potency,[18],26.4 µM (active)
same,Potency,[15],26.4 µM (active)
same,Potency,[11],20.9 µM (active)
same,Potency,[19],14.8 µM (active)
same,Potency,[12],1.05 µM (active)
Cc1c(OCC(F)(F)F)ccnc1CS(=O)c1nc2ccccc2[nH]1 (configuration not stated),Potency,[1],inactive
same,Potency,[2],18.7 µM (active)
same,Potency,[14],inactive
same,Potency,[6],inactive
same,Potency,[8],0.833 µM (active)
same,Potency,[18],inactive
same,Potency,[15],inactive
same,viability,[20],128%
Nc1nc(Cl)nc2c1ncn2[C@H]1C[C@H](O)[C@@H](CO)O1,Potency,[1],0.0833 µM (active)
same,Potency,[2],0.0372 µM (active)
same,Potency,[3],1.48 µM (active)
same,Potency,[13],4.69 µM (active)
same,Potency,[14],0.0833 µM (active)
same,Potency,[5],0.59 µM (active)
same,Potency,[7],0.59 µM (active)
same,Potency,[8],0.264 µM (active)
same,Potency,[18],inactive
same,Potency,[11],18.7 µM (active)
NS(=O)(=O)c1cc(C(=O)O)c(NCc2ccco2)cc1Cl,Potency,[1],inactive
same,Potency,[2],inactive
same,Potency,[4],0.209 µM (active)
same,Potency,[5],inactive
same,Potency,[6],inactive
same,Potency,[8],inactive
same,Potency,[18],inactive
same,Potency,[9],inactive
same,Potency,[10],inactive
same,Potency,[15],inactive
same,Potency,[11],inactive
same,Potency,[12],inactive
CC(C)c1nc(CN(C)C(=O)N[C@H](C(=O)N[C@@H](Cc2ccccc2)C[C@H](O)[C@H](Cc2ccccc2)NC(=O)OCc2cncs2)C(C)C)cs1,Potency,[1],4.69 µM (active)
same,Potency,[2],inactive
same,Potency,[18],16.6 µM (active)
same,Potency,[10],inactive
same,Potency,[15],16.6 µM (active)
same,Potency,[11],inactive
c1cnc2cc3c(cc2n1)C1CNCC3C1,Potency,[1],inactive
same,Potency,[2],inactive
same,Potency,[4],inactive
same,Potency,[14],inactive
same,Potency,[6],inactive
same,Potency,[8],inactive
same,Potency,[18],inactive
same,Potency,[9],inactive
same,Potency,[15],inactive
same,Potency,[17],inactive
same,Potency,[11],inactive
same,Potency,[19],inactive
Cc1cc(C2CCCCC2)n(O)c(=O)c1,Potency,[1],8.33 µM (active)
same,Potency,[2],11.8 µM (active)
same,Potency,[3],11.8 µM (active)
same,Potency,[4],10.5 µM (active)
same,Potency,[14],4.18 µM (active)
same,Potency,[5],7.43 µM (active)
same,Potency,[6],16.6 µM (active)
same,Potency,[7],0.935 µM (active)
same,Potency,[8],1.48 µM (active)
same,Potency,[18],14.8 µM (active)
same,Potency,[10],7.43 µM (active)
same,Potency,[15],5.26 µM (active)
same,Potency,[17],2.09 µM (active)
same,Potency,[11],9.35 µM (active)
same,Potency,[20],9.35 µM (active)
same,Potency,[12],8.33 µM (active)
Cc1nc2n(c(=O)c1CCN1CCC(c3noc4cc(F)ccc34)CC1)CCCC2,Potency,[1],inactive
same,Potency,[2],inactive
same,Potency,[3],inactive
same,Potency,[14],inactive
same,Potency,[5],inactive
same,Potency,[6],inactive
same,Potency,[7],inactive
same,Potency,[8],inactive
same,Potency,[18],inactive
same,Potency,[9],inactive
same,Potency,[15],inactive
same,viability,[20],134%
same,Potency,[12],inactive
COc1c2occc2cc2ccc(=O)oc12,Potency,[1],20.9 µM (active)
same,Potency,[2],inactive
same,Potency,[4],inactive
same,Potency,[5],5.26 µM (active)
same,Potency,[7],18.7 µM (active)
same,Potency,[8],inactive
same,Potency,[18],inactive
same,Potency,[9],inactive
same,Potency,[10],inactive
same,Potency,[15],inactive
same,viability,[20],118%
same,Potency,[12],inactive
